According to PubChem BioAssay (Tox21):
Records with an inconclusive call do not appear. Activity calls are given as the source filed them. Unless noted, the call rests on the fitted dose curve; in most records, active means well fitted curve in the direction sought with a large enough effect in the repeat runs; inconclusive means weak or mixed curves; inactive means no such curve, though single readings can be large; an effect the other way counts as inactive or inconclusive.

Assays:
[1] = qHTS assay to identify small molecule agonists of the estrogen related receptor (ERR) signaling pathway from Tox21 library (AID 1224849; calls by dose curve; further: nearly all actives have a fitted effect of over 15% in size); conditions: ERR reporter cell line, ONE-Glo luciferase, 18 h; at 92.4 µM (top of the series) unless noted
Summary of the method: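 ERR reporter cells (NTP line) pre-incubated 6 hours at 37 C, then exposed to compounds for 18 hours at 37 C. ONE-Glo luciferase luminescence was read after 30 minutes at room temperature.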

[2] = qHTS RealTime-Glo MT Cell Viability Assay in HepG2 cells - 24 hour (AID 1224867); further: nearly all actives have a fitted effect of over 50% in size; further: potency means the concentration at half of the fitted maximal effect
Summary of the method: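 Compound treatment began 5 h after plating HepG2 cells (600/well) with NanoLuc luciferase and prosubstrate. Plates stayed at 37 C for 40 h; luminescence was captured at six time points, 0 h through 40 h.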

[3] = A CellTox Green Cytotoxicity Assay to monitor cytotoxicity in HEK293 cells - 0 hour (AID 1224869); further: nearly all actives have a fitted effect of over 50% in size
Summary of the method: (§1)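 HEK293 cells, 600/well, were preincubated 5 hours and then exposed to compounds at 37 C for up to 40 hours. A cell-impermeant cyanine dye staining dead-cell DNA was read by fluorescence at 0, 8, 16, 24, 32 and 40 h time points.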

[4] = qHTS RealTime-Glo MT Cell Viability Assay in HepG2 cells - 40 hour (AID 1224870); further: nearly all actives have a fitted effect of over 50% in size; further: potency means the concentration at half of the fitted maximal effect
Summary of the method: (§2)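 HepG2 cells (600/well) mixed with RealTime-Glo MT reagent, settled 5 h at 37 C/5% CO2 before compound addition. Nonlytic NanoLuc luminescence from viable-cell prosubstrate reduction read repeatedly during 40 h treatment at 37 C.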

[5] = A CellTox Green Cytotoxicity Assay to monitor cytotoxicity in HEK293 cells - 40 hour (AID 1224871); further: nearly all actives have a fitted effect of over 45% in size; further: potency means the concentration at half of the fitted maximal effect
Summary of the method: as §1

[6] = qHTS RealTime-Glo MT Cell Viability Assay in HEK293 cells - 16 hour (AID 1224872); further: nearly all actives have a fitted effect of over 50% in size; further: potency means the concentration at half of the fitted maximal effect; on activity change, negative = cytotoxicity: top concentration of the series differs between compounds
Summary of the method: (§3)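 Quantitative high-throughput screen of the Tox21 10K library in HEK293: cells and RealTime-Glo reagents plated together, compound added at 5 h, luminescence monitored through 40 h at 37 C.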

[7] = qHTS RealTime-Glo MT Cell Viability Assay in HepG2 cells - 8 hour (AID 1224873); further: nearly all actives have a fitted effect of over 55% in size; further: potency means the concentration at half of the fitted maximal effect
Summary of the method: as §2

[8] = qHTS RealTime-Glo MT Cell Viability Assay in HEK293 cells - 40 hour (AID 1224874); conditions: RealTime-Glo luminescence; max response: hits give low values; further: nearly all actives have a fitted effect of over 50% in size; further: potency means the concentration at half of the fitted maximal effect
Summary of the method: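 600 cells/well were plated with the nonlytic NanoLuc/prosubstrate reagent, pre-incubated 5 h, then given 23 nL of compound in DMSO. Incubation at 37 C for 40 h, with luminescence from viable-cell-reduced substrate read repeatedly from 0 h.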

[9] = A CellTox Green Cytotoxicity Assay to monitor cytotoxicity in HEK293 cells - 24 hour (AID 1224875); further: nearly all actives have a fitted effect of over 45% in size; further: potency means the concentration at half of the fitted maximal effect
Summary of the method: as §1

[10] = qHTS RealTime-Glo MT Cell Viability Assay in HEK293 cells - 32 hour (AID 1224868); further: nearly all actives have a fitted effect of over 50% in size; further: potency means the concentration at half of the fitted maximal effect; on activity change, negative = cytotoxic: top concentration of the series differs between compounds
Summary of the method: as §3
On the % scale 0 is the no-effect control and ±100 the full control effect.

CN[C@H]1CC[C@@H](c2ccc(Cl)c(Cl)c2)c2ccc(S(N)(=O)=O)cc21
inactive: activity change, positive = activation [1] -79% | Potency [3]
active: Potency [2] 24.5 µM | Potency [4] 21.9 µM | Potency [5] 27.5 µM | Potency [6] 24.5 µM | Potency [7] 49 µM | Potency [8] 19.5 µM | Potency [9] 21.9 µM

CN1CC[C@H](c2c(O)cc(O)c3c(=O)cc(-c4ccccc4Cl)oc23)[C@H](O)C1
active: Potency [8] 0.19 µM
inactive: activity change, positive = activation [1] 28.6% [at 42.5 µM] | Potency [2] | Potency [3] | Potency [4] | Potency [7] | Potency [9]

Nc1ccc(Oc2cccc(Oc3ccc(N)cc3)c2)cc1
inactive: activity change, positive = activation [1] -57.1% | Potency [2] | Potency [3] | Potency [4] | Potency [5] | Potency [6] | Potency [7] | Potency [9]

Cc1cc(Br)ccc1NC(=O)CCl
active: Potency [10] 24.5 µM | Potency [4] 43.6 µM | Potency [5] 30.9 µM | Potency [6] 38.9 µM | Potency [8] 19.5 µM
inactive: activity change, positive = activation [1] -79.8% | Potency [3] | Potency [9]

[Cl][Sc]([Cl])[Cl]
inactive: activity change, positive = activation [1] 0.963% | Potency [10] | Potency [3] | Potency [4] | Potency [5] | Potency [6] | Potency [7] | max response [8] -3.01% | Potency [9]

CSc1ccc(O)cc1C
inactive: activity change, positive = activation [1] -0.368% | Potency [2] | Potency [3] | Potency [4] | Potency [5] | Potency [7] | Potency [9]

N#CCCOCCC#N
inactive: activity change, positive = activation [1] 1.08% | Potency [2] | Potency [10] | Potency [3] | Potency [5] | Potency [7] | max response [8] 2.28% | Potency [9]

O=C(O)C[C@H](O)C[C@H](O)/C=C/c1c(C2CC2)nc2ccccc2c1-c1ccc(F)cc1
inactive: activity change, negative = cytotoxicity [2] -20.3% [at 15.8 µM] | cytotoxicity [3] -2.87% [at 15.8 µM] | activity change, negative = cytotoxic [4] -27.7% [at 15.8 µM] | cytotoxicity increase [5] 1.42% [at 15.8 µM] | activity change, negative = cytotoxicity [6] 7.11% [at 15.8 µM] | viability change, negative = cytotoxic [7] 4.17% [at 15.8 µM] | max response [8] -20.4% | activity change [9] 1.41% [at 15.8 µM, hits give high values]
active: activity change, positive = activation [1] 31.2% [at 19 µM]

CCOC(=O)C1=NN(c2ccc(Cl)cc2Cl)C(C)(C(=O)OCC)C1 (centres undefined)
inactive: activity change, positive = activation [1] -36.6% | Potency [2] | Potency [3] | Potency [4] | Potency [5] | Potency [7] | Potency [9]

CC(C)C(=O)C(C)C
inactive: activity change, positive = activation [1] 1.37% | Potency [2] | Potency [3] | Potency [4] | Potency [5] | Potency [6] | Potency [7] | max response [8] 8.37% | Potency [9]

CCCCCc1ccc(O)cc1
active: Potency [5] 34.7 µM | Potency [9] 38.9 µM
inactive: activity change, positive = activation [1] 1.58% | Potency [2] | Potency [3] | Potency [4] | Potency [7]

C=C1CC[C@H]2O[C@]2(C)CC[C@@H]2[C@@H]1CC2(C)C
inactive: activity change, positive = activation [1] 2.38% | Potency [2] | Potency [3] | Potency [4] | Potency [5] | Potency [7] | Potency [9]

Cc1c[nH]c(=O)[nH]c1=O
inactive: activity change, positive = activation [1] 0.0206% | Potency [10] | Potency [3] | Potency [4] | Potency [5] | Potency [6] | Potency [7] | max response [8] 10.6% | Potency [9]

CC1(C)[C@H]2CC[C@]1(C)C(=O)C2
inactive: activity change, positive = activation [1] 6.28% | Potency [10] | Potency [3] | Potency [4] | Potency [5] | Potency [6] | Potency [7] | max response [8] 16% | Potency [9]

O=C1c2ccccc2C(=O)c2c(Cl)cccc21
inactive: activity change, positive = activation [1] 1.21% [at 42.5 µM] | Potency [2] | Potency [3] | Potency [4] | Potency [5] | Potency [7] | Potency [9]

CCN(CCC#N)c1ccc(N=Nc2ccc([N+](=O)[O-])cc2)cc1
active: activity change, positive = activation [1] 15.7%
inactive: Potency [2] | Potency [3] | Potency [4] | Potency [5] | Potency [7] | max response [8] 0.454% | Potency [9]

COc1ccc(OC)c(N=Nc2c(O)ccc3ccccc23)c1
inactive: activity change, positive = activation [1] -14.1% | Potency [2] | Potency [3] | Potency [4] | Potency [5] | Potency [9]

CN(C)CCOc1ccc(/C(=C(/CCCl)c2ccccc2)c2ccccc2)cc1
active: Potency [2] 40.9 µM | Potency [4] 40.9 µM | Potency [5] 45.8 µM | Potency [6] 36.4 µM | Potency [7] 36.4 µM | Potency [8] 40.9 µM | Potency [9] 45.8 µM
inactive: activity change, positive = activation [1] -52.6% | Potency [3]

CC(c1cc(C(C)(C)C)cc(C(C)(C)C)c1O)c1cc(C(C)(C)C)cc(C(C)(C)C)c1O
active: Potency [8] 19.5 µM
inactive: activity change, positive = activation [1] -15.4% | Potency [2] | Potency [3] | Potency [4] | Potency [5] | Potency [7] | Potency [9]

Oc1ccc(C2(c3ccc(O)c(C4CCCCC4)c3)CCCCC2)cc1C1CCCCC1
active: Potency [10] 38.9 µM | Potency [4] 34.7 µM | Potency [6] 43.6 µM | Potency [7] 43.6 µM | Potency [8] 24.5 µM
inactive: activity change, positive = activation [1] -70.3% | Potency [3] | Potency [5] | Potency [9]

COc1cc([C@@H]2c3cc4c(cc3[C@@H](O[C@@H]3O[C@@H]5CO[C@@H](C)O[C@H]5[C@H](O)[C@H]3O)[C@H]3COC(=O)[C@H]23)OCO4)cc(OC)c1O
inactive: activity change, positive = activation [1] -61.8% | Potency [2] | Potency [3] | Potency [4] | Potency [5] | Potency [7] | Potency [9]
active: Potency [8] 0.684 µM

O=[N+]([O-])c1ccc(O)c2ncccc12
inactive: activity change, positive = activation [1] -55.9% [at 42.5 µM] | Potency [2] | Potency [3] | Potency [4] | Potency [6] | Potency [9]
active: Potency [5] 9.52 µM | Potency [8] 9.52 µM

CO[Si](OC)(c1ccccc1)c1ccccc1
inactive: activity change, positive = activation [1] -12.9% | Potency [10] | Potency [3] | Potency [4] | Potency [5] | Potency [6] | max response [8] -18.7% | Potency [9]
